EPAC1 ag val: Validation qHTS for agonist of cAMP-regulated guanine nucleotide exchange factor 3 (EPAC1) | EPAC1 Rap1b BODIPY-GDP exchange, fluorescence | Potency, µM, for the others: max response, positive = active, usual class: activators | 16,000 tested, 1% active; note: nearly all actives have a fitted effect of over 70% in size
EPAC2 ant val: Validation qHTS for antagonist of cAMP-regulated guanine nucleotide exchange factor 4 (EPAC2) | Rap guanine nucleotide exchange factor 4 (Homo sapiens), Q8WZA2 | EPAC2 Rap1B BODIPY-GDP exchange, fluorescence | Potency, µM (titrated, usually from 112 µM), inactives show at the highest dose activity, negative = inhibition, most hits filed as inhibitors | 16,000 tested, 1.7% active | AID 1645886, 2021;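 note: 100% = activation by cAMP agonist control; nearly all actives have a fitted effect of over 40% in size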
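Normalized against a 6.5 mM cAMP agonist control, compounds were tested on 100 nM EPAC2 exchanging Rap1B-bound BODIPY-GDP (250 nM) for 50 uM GDP. Fluorescence drop (ex 480, em 540 nm) was tracked at room temperature over 30 min at 5-min intervals.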
* = called active by the depositor; i = inactive; ? = inconclusive; [ ] = another dose, or the depositor's remark. In the library only some 2.9% were active in any assay of this set; here they are far more common. Calls come from the whole dose curve; as a rule, active = well fitted curve in the direction sought with a large enough effect; inconclusive = small, poorly fitted or top-dose-only effect, or another doubt; inactive = no such curve, though single readings can be large; an effect the other way counts as inactive or inconclusive. Unless noted, % is set by controls: 0 for no effect and ±100 for the full control effect; potency is the fitted concentration of half-maximal effect.

SMILES | EPAC1 ag val | EPAC2 ant val
COc1ccc2c3c([nH]c2c1)C(C)=NCC3 | ? | -8%
CC(C)CCC(=O)O[C@H]1CC[C@H]2[C@@H]3CCC4=CC(=O)CC[C@]4(C)[C@H]3CC[C@]12C | 6% | -14%
CC(C)[C@H]1C(=O)N2CCC[C@H]2[C@]2(O)O[C@](NC(=O)[C@@H]3C[C@@H]4c5cccc6[nH]cc(c56)C[C@H]4N(C)C3)(C(C)C)C(=O)N12 | 1% | 5%
CC1=NCCc2c1[nH]c1cc(O)ccc21 | 79µM* | i
NC(=O)[C@H](Cc1ccccc1)NC(=O)[C@H](Cc1c[nH]c2ccccc12)NC(=O)[C@@H]1CCCN1C(=O)[C@@H](N)Cc1ccc(O)cc1 | -8% | 4%[11.4 µM]
